Sampled rows, rich in hits. Any-hit rate of the full collection: about 21%.
Pf growth 96h: inhibits malaria parasite growth, 96 h. P. falciparum luciferase reporter growth, 96 h. Potency, µM (top dose mostly 28.7 µM), for the others: top-dose activity change, negative = inhibition, most hits filed as inhibitors. 320,000 compounds, 6.9% hits; further: potency means the concentration at half of the fitted maximal effect; on the % scale 0 is the no-effect control and ±100 the full control effect
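Compounds incubated with erythrocytes infected by luciferase-expressing P. falciparum (2% hematocrit, 0.05% parasitemia final) for 96 hours, 37 C in 5% CO2. Growth inhibition scored as decreased luciferase luminescence.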
Cycloheximide cs: affects cycloheximide protein synthesis inhibition readout, counter-screen | cell reporter, cycloheximide protein synthesis inhibition counterscreen | max response, % | 300,000 compounds, 12% hits; in the data active means max response mostly above about 13%, no sharp cut-off; inactive means mostly below about 14%; further: read at 38.3 µM for the half of the compounds with a filed dose; 0% is about no effect
Pf growth 48h: inhibits P. falciparum growth in the first generation, 48 h. P. falciparum luciferase growth in erythrocytes, 48 h. Potency, µM (doses to about 28.7 µM), without a hit: at the highest dose activity change, negative = inhibition, most hits filed as inhibitors. 310,000 compounds, 5.9% hits; further: potency means the concentration at half of the fitted maximal effect; on the % scale 0 is the no-effect control and ±100 the full control effect
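Growth was read as firefly luciferase luminescence after a 48 h, 37 C, 5% CO2 exposure of compounds to reporter-bearing P. falciparum cultures (0.1% parasitemia, 2% hematocrit final) in Albumax-supplemented RPMI 1640.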
Shiga toxin inh: blocks Shiga toxin action in Vero cells; Vero cells, Shiga toxin protein synthesis inhibition reporter; inhibition, % at 38.7 µM; 290,000 compounds, 9.2% hits; AID 2315; in the data active means inhibition mostly above about 28%, no sharp cut-off; inactive means mostly below about 43%; further: 0% is about no effect
Numbers without * were called inactive; [ ] = another dose, or the depositor's remark. Unless noted, the call rests on the fitted dose curve; in most records, active means well fitted inhibition curve with a large enough effect; inconclusive means small, poorly fitted or top-dose-only effect, or another doubt; inactive means no such curve, though single readings can be large or run the other way.

Screening CCOc1ccc2[nH]c3c(NCCCOC)ncnc3c2c1 returned Pf growth 96h inconclusive, Cycloheximide cs 35* and Shiga toxin inh 48*.
For Cc1ccc(NC(=S)N2CCN(c3ccccn3)CC2)c(C)c1 the results were Pf growth 96h inconclusive, Cycloheximide cs 4, Pf growth 48h 18% and Shiga toxin inh 0.
For Cc1ccc(NC(=O)CS(=O)CC(=O)N(c2ccc(C)cc2)C(C)C(=O)NC2CCCCC2)cc1 (stereo not drawn) the results were Pf growth 96h inconclusive, Cycloheximide cs -4, Pf growth 48h 13µM* and Shiga toxin inh 2.
`CC(=O)NNC(=O)c1[nH]c2ccc(Cl)cc2c1-c1ccccc1` gave Pf growth 96h 19%, Cycloheximide cs 0, Pf growth 48h 5% and Shiga toxin inh -7.
Screening Fc1ccc2nc(N3CCCC3)sc2c1 returned Pf growth 96h 200%, Cycloheximide cs 44*, Pf growth 48h 206% and Shiga toxin inh 85*.
For COC(=O)c1ccc2nc(NC(=O)C3CCCCC3)sc2c1 the results were Pf growth 96h inconclusive, Cycloheximide cs 24*, Pf growth 48h 126% and Shiga toxin inh 18.
CC1CCN(Cc2c(C(=O)N/N=C/c3ccc(OC(C)C)cc3)nnn2-c2nonc2N)CC1 was read as Pf growth 96h -20%, Cycloheximide cs 5, Pf growth 48h inconclusive and Shiga toxin inh 6.
Screening CCc1nnc(NC(=O)c2ccc(C)o2)s1 returned Pf growth 96h 53%, Cycloheximide cs 36*, Pf growth 48h 82% and Shiga toxin inh 44*.
CCOC(=O)CN/C=C(\C#N)c1ccccc1 was read as Pf growth 96h 12%, Cycloheximide cs 8, Pf growth 48h -18% and Shiga toxin inh -57.
For COc1cc(NC(=O)Cn2cnc(S(=O)(=O)N3CCC(C)CC3)c2)cc(OC)c1OC the results were Pf growth 96h inconclusive, Cycloheximide cs -8, Pf growth 48h -3% and Shiga toxin inh -10.
CCN(CC(=O)Nc1ccc(OC)cc1)C(=O)c1ccc2c(c1)NC(=O)CS2 was read as Pf growth 96h -3% and Pf growth 48h -3%.
`Cc1ccnc(NC(=O)c2ccc3c(c2)C(=O)N(CC2CCCO2)C3=O)c1` (stereo not drawn) gave Pf growth 96h -39%[5.75 µM], Cycloheximide cs 24*, Pf growth 48h 22% and Shiga toxin inh 62*.
For CCN1CCN(C(=O)c2ccc3nc(-c4ccccc4)c(-c4ccccc4)nc3c2)CC1 the results were Pf growth 96h inconclusive, Cycloheximide cs -5, Pf growth 48h 5% and Shiga toxin inh -12.
CCOc1ccc2nc(NC(=O)/C=C/c3ccc4c(c3)OCO4)sc2c1 was read as Pf growth 96h 174%, Cycloheximide cs -2, Pf growth 48h 16% and Shiga toxin inh -11.
NC(=O)c1cn(-c2ccccc2)nc1-c1cccnc1 was read as Pf growth 96h 18%, Cycloheximide cs -2, Pf growth 48h 14% and Shiga toxin inh -6.
For COc1ccc(Oc2nnnn2-c2ccccc2)cc1 the results were Pf growth 96h 76%, Cycloheximide cs 32*, Pf growth 48h 62% and Shiga toxin inh 31*.
`O=C(c1cccnc1)N1CCN(c2ccc3ccccc3n2)CC1` gave Pf growth 96h inconclusive, Cycloheximide cs 6, Pf growth 48h -4% and Shiga toxin inh 0.
CC1=NN(C(N)=S)C(=O)C1N=Nc1ccc(Cl)cc1Cl (stereo not drawn) was read as Pf growth 96h inconclusive, Cycloheximide cs 25*, Pf growth 48h inconclusive and Shiga toxin inh 77*.
For CCOC(=O)c1sc(SC)nc1N the results were Pf growth 96h -2%, Cycloheximide cs 16*, Pf growth 48h 44% and Shiga toxin inh 20.
For Cc1cc(C(=O)Nc2ccccc2)oc1C the results were Pf growth 96h inconclusive, Cycloheximide cs 39*, Pf growth 48h 253% and Shiga toxin inh 121*.
Screening C[C@H]1O[C@@H](n2cnc3c(N)ncnc32)C[C@@H]1OP(=O)(O)OP(=O)(O)OP(=O)(O)O returned Cycloheximide cs 13 and Shiga toxin inh 5.
COCCn1c(SCC(=O)N(C)c2ccccc2)nc2c([nH]c3ccccc32)c1=O was read as Pf growth 96h inconclusive, Cycloheximide cs 4, Pf growth 48h inconclusive and Shiga toxin inh -2.
Cc1ccc(/C(N)=N/OC(=O)c2cccs2)cc1 was read as Pf growth 96h 88%, Cycloheximide cs 39*, Pf growth 48h 215% and Shiga toxin inh 37*.
CCOCCCNC(=O)c1ccc(N2CC3CC(C2)c2cccc(=O)n2C3)c(NC(=O)Nc2cccc(OC)c2)c1 (stereo not drawn) was read as Pf growth 96h -11%, Cycloheximide cs 1, Pf growth 48h inconclusive and Shiga toxin inh -4.
